Test results as given in paper PMC5540273 (PLoS ONE, 2017).

Key:
Details in all cases: concentration: 1 μM, replicates: in singlicate; n = 1
BLK = tested on: BLK
BMPR1A = tested on: BMPR1A
BMPR1B = tested on: BMPR1B
BMPR2 = tested on: BMPR2
BMX = tested on: BMX
BRAF = tested on: BRAF
BRK = tested on: T1, BRK
T1 construct: gene PTK6

BRSK1 = tested on: BRSK1
BRSK2 = tested on: BRSK2
BTK = tested on: BTK
BUB1 = tested on: BUB1
CAMK1B = tested on: CAMK1B
CAMK1D = tested on: CAMK1D
CAMK1G = tested on: CAMK1G
CAMK1 = tested on: CAMK1
CAMK2A = tested on: CAMK2A
CAMK2B = tested on: CAMK2B
CAMK2D = tested on: CAMK2D
CAMK2G = tested on: CAMK2G
CAMK4 = tested on: CAMK4
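Note: KINOMEscan kinase panel screen.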

Row | Compound | %Inh (BLK) [%] | %Inh (BMPR1A) [%] | %Inh (BMPR1B) [%] | %Inh (BMPR2) [%] | %Inh (BMX) [%] | %Inh (BRAF) [%] | %Inh (BRK) [%] | %Inh (BRSK1) [%] | %Inh (BRSK2) [%] | %Inh (BTK) [%] | %Inh (BUB1) [%] | %Inh (CAMK1B) [%] | %Inh (CAMK1D) [%] | %Inh (CAMK1G) [%] | %Inh (CAMK1) [%] | %Inh (CAMK2A) [%] | %Inh (CAMK2B) [%] | %Inh (CAMK2D) [%] | %Inh (CAMK2G) [%] | %Inh (CAMK4) [%]
1 | O=C(NCCCN1CCOCC1)c1cccc(Nc2nccc(Nc3ccc(Oc4ccccc4)cc3)n2)c1 [GW663929] | 95.4 | 0 | 0 | 15 | 54 | 0 | 69 | 6 | 0 | 51 | 28 | 37 | 33 | 0 | 55 | 3 | 6 | 2 | 0 | 0
2 | O=C(Nc1cccc(-c2nn3ncccc3c2-c2ccnc(Nc3cccc(C(F)(F)F)c3)n2)c1)c1c(F)cccc1F [GSK299495] | 95.9 | 0 | 0 | 23 | 72 | 69 | 71 | 0 | 0 | 66 | 80 | 30 | 21 | 9 | 32 | 100 | 100 | 19 | 11 | 0
3 | Fc1ccc(-c2ncn(CCCN3CCOCC3)c2-c2ccccn2)cc1 [SB-211742] | 9 | 7 | 0 | 0 | 0 | 0 | 2 | 6 | 14 | 15 | 0 | 0 | 0 | 0 | 0 | 6 | 10 | 0 | 11 | 20
4 | NCC(NC(=O)c1cc(-c2cn[nH]c2)c(-c2ccnc3[nH]ccc23)s1)c1ccccc1.O=C(O)C(F)(F)F.O=C(O)C(F)(F)F (centres unmarked) [GSK1325775] | 0 | 0 | 80 | 4 | 0 | 0 | 0 | 30 | 21 | 0 | 94.6 | 49 | 50 | 33 | 41 | 0 | 12 | 35 | 30 | 0
5 | O=c1cc(N2CCOCC2)nc2n(Cc3cccc(Cl)c3Cl)c(C3CC3)nn12 [GSK2358994] | 0 | 15 | 0 | 13 | 19 | 0 | 0 | 3 | 0 | 0 | 0 | 0 | 0 | 5 | 0 | 25 | 10 | 18 | 0 | 5
6 | O=c1cc(N2CCOCC2)nc2n(Cc3cccc4ccccc34)ccn12 [GSK2333389] | 21 | 0 | 0 | 0 | 7 | 9 | 0 | 1 | 0 | 0 | 32 | 4 | 15 | 0 | 0 | 0 | 0 | 0 | 0 | 0
7 | O=C(Nc1n[nH]c2cc(-c3cccc(F)c3)ccc12)C1CC1 [SB-735464] | 0 | 16 | 65 | 28 | 0 | 1 | 0 | 34 | 33 | 0 | 0 | 0 | 22 | 0 | 31 | 19 | 1 | 0 | 27 | 0
8 | c1ccc(-c2cc(-c3c[nH]nc3-c3ccccn3)ccn2)cc1 [GW576604] | 37 | 1 | 0 | 4 | 3 | 0 | 0 | 0 | 0 | 0 | 34 | 10 | 14 | 0 | 14 | 0 | 0 | 10 | 30 | 0
9 | Cc1c2ccc(N(C)c3ccnc(Nc4cccc(S(N)(=O)=O)c4)n3)cc2nn1Cc1ccccc1.Cl.Cl [GW787226] | 82 | 3 | 0 | 1 | 6 | 95.8 | 89 | 0 | 0 | 0 | 0 | 0 | 0 | 11 | 2 | 0 | 0 | 0 | 0 | 16
10 | Cc1nnc(-c2ccc(C)c(-c3ccc(C(=O)Nc4ccc(NS(C)(=O)=O)cc4)cc3)c2)o1 [GW702865] | 14 | 0 | 0 | 9 | 16 | 0 | 3 | 9 | 0 | 40 | 35 | 10 | 2 | 0 | 4 | 0 | 1 | 0 | 0 | 0
